Several values for one entry are separate records, joined by “and”; a condition that tells them apart may be missing. Identical values can stand only once. Inconclusive results are not listed. Activity calls are given as the source filed them. Calls come from the whole dose curve; as a rule, active = well fitted inhibition curve with a large enough effect; inconclusive = small, poorly fitted or top-dose-only effect; inactive = no such curve, though single readings can be large or run the other way.
molecular target: Cytochrome P450 2D6 (Homo sapiens) (UniProt P10635); test: qHTS Assay for Inhibitors and Substrates of Cytochrome P450 2D6 (AID 891); conditions: recombinant CYP2D6, luciferin-ME EGE luminescence; series mostly up to 57.1 µM; note: nearly all actives have a fitted effect of over 60% in size
Description: NIH Molecular Libraries Screening Centers Network [MLSCN]
NIH Chemical Genomics Center [NCGC]
The P450 gene superfamily is involved in the metabolism and clearance of xenobiotics. This assay used human CYP2D6 to measure the demethylation of ethylene glycol ester of luciferin 6' methyl ether (Luciferin-ME EGE; […]) to luciferin. The luciferin is then measured by luminescence after the addition of a luciferase detection reagent. Luciferin-ME EGE concentration in the assay was equal to its Km for CYP2D6. Inhibitors and some substrates limit the production of luciferin, and decrease measured luminescence.
NCGC Assay Protocol Summary:
Two uL of enzyme and substrate mix (final concentrations: 5nM CYP2D6, 30uM Luciferin-ME EGE, 100mM KPO4) were dispensed into a white, solid bottom 1536-well microtiter plate. 23nL of compound was transferred by a pin tool. The plate was incubated at room temperature for 10 min. Two uL of an NADPH regeneration solution (Promega supplied reagent) was dispensed and the reaction was allowed to continue for 60 min at room temperature. Then the reaction was stopped by reconstituted luciferin detection buffer. After another 20 min of incubation the plate was read on the ViewLux (Perkin Elmer) at 60 sec exposure and 2x2 binning. This protocol was carried out with Promega-Glo reagents and further information can be found at http://www.promega.com/tbs/tb325/tb325.pdf. Data were normalized to the to AC100 inhibition (1.43 uM quinidine).
Keywords: P450, CYP2D6, Luciferase, MLSMR, MLSCN, NIH Roadmap, qHTS, NCGC
% is set by controls: 0 for no effect and ±100 for the full control effect; potency is the fitted concentration of half-maximal effect.

Chain of Cytochrome P450 2D6 (Homo sapiens) (P10635 whole entry, looked up): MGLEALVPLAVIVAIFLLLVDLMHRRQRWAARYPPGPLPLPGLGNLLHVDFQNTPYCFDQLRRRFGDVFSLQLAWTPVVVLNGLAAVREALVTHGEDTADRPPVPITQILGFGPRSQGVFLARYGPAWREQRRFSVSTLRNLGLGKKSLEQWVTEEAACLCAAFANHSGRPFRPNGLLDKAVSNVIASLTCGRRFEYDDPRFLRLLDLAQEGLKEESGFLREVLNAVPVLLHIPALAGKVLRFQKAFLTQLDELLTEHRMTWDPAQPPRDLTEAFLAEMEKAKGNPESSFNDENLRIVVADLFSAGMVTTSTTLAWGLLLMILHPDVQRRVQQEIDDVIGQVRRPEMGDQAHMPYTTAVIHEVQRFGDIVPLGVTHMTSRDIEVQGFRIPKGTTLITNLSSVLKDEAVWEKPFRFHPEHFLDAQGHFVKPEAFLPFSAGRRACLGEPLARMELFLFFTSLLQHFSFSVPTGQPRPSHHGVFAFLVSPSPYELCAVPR

SMILES	Potency	activity change, negative = inhibition
CNC(=O)OCC[N+](C)(C)C	inactive	–
O=c1c2ccccc2[se]n1-c1ccccc1	10 µM (active) and 1 µM (active)	–
CC(C)(C)c1cc(O)ccc1O	–	11.9% [at 11.4 µM] (inactive)
CCC(=O)O[C@@](Cc1ccccc1)(c1ccccc1)[C@@H](C)CN(C)C	7.94 µM (active)	–
O=[N+]([O-])c1cc(O)c(O)c([N+](=O)[O-])c1	inactive	–
c1ccc2c(c1)[I+]c1ccccc1-2	3.98 µM (active) and 794 nM (active)	–
CN(N=O)c1ccc(O)c(O)c1	inactive	–
CCS(=O)(=O)Nc1cccc(C(=C2CCCCC2)c2cnc[nH]2)c1	7.94 µM (active)	–
CCCN(CCC)[C@@H]1CCc2cccc(O)c2C1	3.16 µM (active) and 794 nM (active)	–
O=S1(=O)N(CCN2CC=C(c3c[nH]c4cc(F)ccc34)CC2)c2cccc3c2N1CCC3	0.199 µM (active)	–
Cc1cc(C)cc(C(=O)OC2C[C@H]3CC[C@@H](C2)N3C)c1 (some centres not stated)	0.251 µM (active)	–
Clc1cc(I)cc(Cl)c1NC1=NCCN1	3.98 µM (active)	–
O=C1C=CC(=O)C=C1	inactive	–
Cc1c2ccncc2c(C)c2c1[nH]c1ccccc12	31.6 µM (active) and 6.31 µM (active)	–
C[N+](C)(C)CC#CCN1CCCC1=O	3.98 µM (active)	–
O=c1ccc2[nH]cc(C3=CCNCC3)c2[nH]1	2.51 µM (active)	–
CCCN(CCC)[C@H]1CCc2c(F)ccc(O)c2C1	631 nM (active) and 1.58 µM (active)	–
